# In PubChem BioAssay (NCI):
# The panel holds about 83,000 compounds, 20% with a hit somewhere; the sample as a whole holds those more often.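 Interpretation: 100, growth as untreated; towards 0, rising growth inhibition; 0, no net growth; 0 to -100, cell death. Compounds scoring below 10 were considered active.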 A number with no mark means an inactive call. The source made the active and inactive calls.
# How the values were obtained:
# Test in all cases: NCI-60 one-dose screen, 48 h (100 = growth as untreated, 0 = no growth, -100 = all killed)
# Conditions in all cases: 10 µM unless noted
# [1] = test system: SR leukemia
# [2] = test system: RPMI-8226 leukemia
# [3] = test system: OVCAR-8 ovarian
# [4] = test system: OVCAR-5 ovarian
# [5] = test system: OVCAR-4 ovarian
# [6] = test system: SK-OV-3 ovarian
# [7] = test system: IGROV1 ovarian
# [8] = test system: OVCAR-3 ovarian
# [9] = test system: HS 578T breast
# [10] = test system: NCI/ADR-RES ovarian
SMILES,growth [1],growth [2],growth [3],growth [4],growth [5],growth [6],growth [7],growth [8],growth [9],growth [10]
CC1CC(C(C)(C)C)C(=O)C(C(C)(C)C)C1 (stereo not given),101%,111%,107%,99.6%,119%,105%,126%,118%,106%,114%
Cc1cc(NCc2cc(Nc3ccnc4cc(Cl)ccc34)ccc2F)nc(Cl)n1,12%,29.6%,35.9%,74.2%,34%,70.2%,57%,57.2%,57.7%,35.7%
O=C(NCCCNc1cc(-c2cn(-c3ccccc3)nc2-c2cccc(O)c2)ccn1)c1ccc(F)cc1,-26.4% (active),-9.31% (active),36.1%,58%,39.8%,30.1%,45.8%,38.4%,-16.7% (active),19%
O=C(Nc1cccc(Oc2nnc(Cl)c3ccccc23)c1)Nc1ccc(Cl)c(C(F)(F)F)c1,-23.8% (active),-15.9% (active),-16.8% (active),-7.38% (active),2% (active),-44.1% (active),-16.8% (active),-41.9% (active),-17.2% (active),-28.2% (active)
Nc1cc2c3c(cccc3c1)C(=O)N(CCN1CCCC1)C2=O,-6.11% (active),7.72% (active),34.4%,65.6%,49.2%,36.9%,8.96% (active),49.9%,35.2%,35.1%
O=C(NCCNc1cc(-c2cn(-c3ccccc3)nc2-c2cccc(O)c2)ccn1)Nc1ccccc1,2.22% (active),60.1%,74.3%,92.4%,70.1%,65.1%,67%,82.3%,50.5%,75.4%
Fc1c[c-]c(-c2ccccn2)c(F)c1.[CH3-].[Pt+2].c1ccc(P(C[PH+](c2ccccc2)c2ccccc2)c2ccccc2)cc1,1.65% (active),-13.2% (active),7.36% (active),-34.5% (active),-19.3% (active),9.11% (active),-22.2% (active),-74.9% (active),-5.48% (active),49.8%
O=C(N/N=C/c1ccncc1)c1ccc(C(F)(F)F)nc1Nc1cccc(C(F)(F)F)c1,2.02% (active),-64.1% (active),-4.88% (active),24.7%,-0.699% (active),32.1%,-35.9% (active),1.03% (active),44.4%,-10.7% (active)
CC(C)(C)C(CCc1ccc(Cl)cc1)N1CCN(C2CCCCC2)CC1 (stereo not given),-13.2% (active),24.4%,60.3%,60.2%,42.6%,59.9%,62.8%,41.6%,68.9%,60.6%
COc1ccc(CN2C(=O)C(Cl)=C(Nc3cccc(C(F)(F)F)c3)C2=O)cc1,9.34% (active),42.6%,42.5%,55.1%,47.6%,75.8%,36.1%,62%,57%,38.9%
O=c1cc(C2NNC(=S)N2)c2ccc3ccccc3c2o1 (stereo not given),97.8%,74.8%,97.4%,109%,101%,97.2%,76.8%,106%,71%,101%
COc1cc2c(cc1-c1c(C)noc1C)ncc1nc(C3CCC(F)(F)CC3)n(C3CCC(OC(F)F)CC3)c12 (stereo not given),33.5%,20%,65.2%,76.2%,50.5%,17.6%,70.1%,44.6%,61.4%,47.4%
Nc1nc(N)c2c(n1)NC(c1ccccc1)C1CCc3ccccc3C1=N2 (stereo not given),19.3%,24.5%,64.9%,112%,27.3%,57.9%,92.2%,38.4%,71.2%,23.9%
Clc1cccc(Cl)c1/C=C/c1cc(/C=C/c2c(Cl)cccc2Cl)[nH]n1,24.7%,21.8%,31.1%,33.4%,54.6%,44.4%,48%,-16.5% (active),45.5%,4.02% (active)
CN1CCN(CCCOc2ccc3nc(Nc4ccc(F)c(F)c4)ccc3c2)CC1,-6.22% (active),28.8%,53.1%,41%,51.2%,49.6%,58.9%,67.4%,33.8%,70.6%
CCCCCCCCCCCCCCCCCCOc1ccccc1CC(=O)OCCC[N+](C)(C)C,56.6%,38.1%,43.8%,46.9%,35%,94.2%,-15.2% (active),64.3%,67.2%,100%
C=C1C(=O)O[C@H]2[C@H]1CC/C(COC(=O)C(=O)c1c[nH]c3ccc(OC)cc13)=C\CC[C@@]1(C)O[C@@H]21,-2.97% (active),-35.6% (active),-24.6% (active),-30.6% (active),-12% (active),15.8%,-73% (active),-74.6% (active),2.01% (active),7.22% (active)
N#CC1=C(NC=O)Oc2c(ccc3ccccc23)C1c1ccccc1 (stereo not given),22.9%,19.1%,23.6%,88.9%,64.5%,16.3%,38.6%,3.87% (active),11.3%,20.4%
O=C1OC(c2nc3ccccc3s2)=C/C1=C\c1ccc(O)cc1,100%,114%,106%,85.5%,100%,103%,95.1%,110%,89.6%,106%
CC(=O)[C@@H]1CC[C@]2(COS(=O)(=O)c3ccc(C)cc3)CC[C@]3(C)[C@H](CC[C@@H]4[C@@]5(C)CCCNC(C)(C)[C@@H]5CC[C@]43C)[C@@H]12,-24.6% (active),46.4%,84%,81%,60.6%,91.1%,58.2%,88.1%,81.7%,78.8%
N#Cc1c(-c2ccccc2)cc(-c2ccc(Nc3nc(Nc4ccc(F)cc4)nc(Nc4ccc(F)cc4)n3)cc2)nc1N,0.591% (active),14.9%,97.2%,70.9%,108%,100%,95.5%,89.5%,87.8%,76.1%
COc1ccccc1NC(=O)N/C(N)=N/c1nc2ccccc2s1,9.32% (active),9.34% (active),27.1%,34.8%,50.7%,40.5%,21.8%,-18.9% (active),27.9%,4.92% (active)
COc1cccc(-c2nn(-c3ccccc3)cc2-c2ccnc(NCCNC(=O)c3ccccc3)c2)c1,-12.5% (active),42.3%,43.8%,102%,53.7%,65.3%,79.6%,63.1%,68.5%,46.6%
CC1O[C@@H](OC2[C@H](OC(=O)/C=C/c3ccc(O)c(O)c3)C(COC3O[C@H](C)C(O)C(O)[C@@H]3O)O[C@@H](OCCc3ccc(O)c(O)c3)[C@H]2O)[C@@H](O)C(O)[C@H]1O (stereo not given in full),105%,104%,106%,105%,104%,90.3%,102%,108%,108%,116%
CN1CCN(C(=O)c2c3c(n4ccccc24)C(=O)c2ncccc2C3=O)CC1,18%,57.9%,68%,99.6%,72%,70%,60%,7.09% (active),52.5%,71.5%
COc1ccc(N2CCN(c3nc(-c4cc(OC)c(OC)c(OC)c4)nc4ccccc34)CC2)cc1,42.6%,54.8%,71.1%,93.5%,88%,91.4%,97%,94.6%,65.2%,65.3%
